Compound activity from PubChem.
RORgamma inh: qHTS for inhibitors of ROR gamma transcriptional activity | Drosophila S2 Gal4-RORgamma UAS-luciferase reporter, 20 h | actives 5.4% (n = 310,000) | AID 2551, 2010 | Potency, µM (titrated, usually from 53.6 µM), for the others: top-dose activity change, negative = inhibition, most hits filed as inhibitors | Nuclear receptor ROR-gamma (Mus musculus), P51450; also: nearly all actives have a fitted effect of over 60% in size
Target sequence (P51450 whole entry, looked up, the tested form may be a part): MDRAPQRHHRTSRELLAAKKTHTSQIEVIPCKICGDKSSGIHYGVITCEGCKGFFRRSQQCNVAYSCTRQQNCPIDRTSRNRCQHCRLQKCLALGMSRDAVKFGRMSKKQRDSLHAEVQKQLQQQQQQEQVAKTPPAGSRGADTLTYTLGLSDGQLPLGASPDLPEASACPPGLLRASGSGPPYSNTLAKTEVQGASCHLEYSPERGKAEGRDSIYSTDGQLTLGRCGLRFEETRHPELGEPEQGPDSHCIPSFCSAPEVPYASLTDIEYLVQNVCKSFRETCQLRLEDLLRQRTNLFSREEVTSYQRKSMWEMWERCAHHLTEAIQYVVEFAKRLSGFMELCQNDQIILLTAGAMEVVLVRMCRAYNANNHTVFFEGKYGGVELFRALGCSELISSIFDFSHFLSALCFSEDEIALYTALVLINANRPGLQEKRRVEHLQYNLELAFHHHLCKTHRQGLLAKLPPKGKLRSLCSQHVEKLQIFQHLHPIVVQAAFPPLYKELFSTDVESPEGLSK
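Schneider cells (Drosophila), stable Gal4 DBD–ROR gamma + UAS-luc; 1 hr cmpd preincubation; Cu2+ induction 700 uM final; 20 hr ambient; luminescence.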
DT40 TDP1 no CPT: qHTS for Inhibitors of human tyrosyl-DNA phosphodiesterase 1 (TDP1): qHTS in cells in absence of CPT | DT40 Tdp1-/- hTDP1 cells, no CPT, ATP luminescence, 48 h | Potency, µM (doses to about 46.2 µM), for the others: at the top dose activity change, negative = growth inhibition, actives largely listed as inhibitors | actives 15% (n = 420,000) | AID 686978, 2013; also: nearly all actives have a fitted effect of over 55% in size
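No-CPT arm: Tdp1-/-;hTDP1 DT40 cells (400/well) plus compounds, incubated ≥48 hr at 37 °C. Readout CellTiter-Glo luminescence.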
ELG1 repair inh: qHTS screen for small molecules that inhibit ELG1-dependent DNA repair in human embryonic kidney (HEK293T) cells expressing luciferase-tagged ELG1. HEK293T ELG1-luciferase reporter, luminescence, 16 h; DNA damage induced by 5-fluorouridine. Potency, µM (titrated, usually from 46.1 µM), inactives show at the top dose activity change, negative = inhibition, most hits filed as inhibitors. actives 2.3% (n = 330,000); also: nearly all actives have a fitted effect of over 55% in size
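DMSO vehicle served as the neutral condition. Each well held 2,000 cells given 5-fluorouridine plus compound; after 16 hr at 37 °C/5% CO2, ONE-Glo was added and luciferase measured 30 min later.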
ALOX12 inh: Primary qHTS assay for inhibitors of human arachidonate 12S-lipoxygenase (ALOX12): Round 2; Potency, µM (highest dose often 108 µM), inactives show at the highest dose activity change, negative = inhibition, usual class: inhibitors; Polyunsaturated fatty acid lipoxygenase ALOX12 (Homo sapiens), P18054; actives 1.1% (n = 580,000); AID 1671190, 2021; purified 12hLO, xylenol orange hydroperoxide absorbance
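Purified human 12hLO at 150 nM in 25 mM Hepes, 0.01% Triton X-100, pH 7.0, preincubated 15 min at room temperature with compound. Reaction started with 40 uM arachidonic acid, 30 min at room temperature. Hydroperoxide measured by Fe-xylenol orange, 573/405 nm absorbance ratio.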
VP16 counter: VP16 counterscreen qHTS for inhibitors of ROR gamma transcriptional activity; actives 3.5% (n = 310,000); Potency, µM (series often up to 53.6 µM), for the others: at the highest dose activity, negative = inhibition, actives largely listed as inhibitors; Drosophila S2 Gal4-VP16 UAS-luciferase, luminescence, 20 h;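 also: Gal4-VP16 expression switched on by copper sulfate through the metallothionein promoter; nearly all actives have a fitted effect of over 50% in size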
DT40 TDP1 CPT: qHTS for Inhibitors of human tyrosyl-DNA phosphodiesterase 1 (TDP1): qHTS in cells in presence of CPT; Potency, µM (top dose mostly 46.2 µM), inactives show top-dose activity change, negative = growth inhibition, actives largely listed as inhibitors; actives 12% (n = 420,000); chicken DT40 Tdp1-/-;hTDP1 cells + 20 nM CPT, ATP luminescence, 48 h; AID 686979, 2013; also: nearly all actives have a fitted effect of over 55% in size
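Chicken DT40 Tdp1-/- cells stably complemented with human TDP1 were seeded at 400 cells/well in medium containing 20 nM camptothecin, exposed to pin-transferred compounds, and grown at 37 °C for at least 48 hr. Viability was read as ATP luminescence.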
The depositor's hits bear a star; i = inactive; ? = inconclusive; · = no result given; [ ] = another dose, or the depositor's remark. Sampled rows, rich in hits. Any-hit rate of the full collection: about 15%. Calls follow the shape of the dose curve; as a rule, active = well fitted curve in the direction sought with a large enough effect; inconclusive = small, poorly fitted or top-dose-only effect, or another doubt; inactive = no such curve, though single readings can be large; an effect the other way counts as inactive or inconclusive. % is scaled to controls: 0 for no effect and ±100 for the full control effect; potency is read from the fitted curve at half-maximal effect.

SMILES | RORgamma inh | DT40 TDP1 no CPT | ELG1 repair inh | ALOX12 inh | VP16 counter | DT40 TDP1 CPT
CSc1nc(C)c2cc(C)oc2n1 | 15% | -17% | 8% | 0% | 4% | 0%
COc1ccc(C(=O)COC(=O)C2CC(=O)N(NC(=O)c3ccc(Cl)c(Cl)c3)C2)cc1 (configuration not stated) | · | · | · | 1% | · | ·
COc1ccccc1-c1cncc(NC(C)=O)n1 | · | 2% | · | -3% | · | -3%
O=C(CSc1nccc(=O)[nH]1)Nc1ccc2ccccc2c1 | · | 2% | ? | ? | · | 3%
COc1cccc(-n2cc(CNCc3c(C(=O)N(C)C)nc4ccc(Cl)cn34)cn2)c1 | 13% | 15µM* | ? | 7% | -10% | ?
COc1ccccc1/C=C/C(=O)NC(=S)N(C)C1CCCCC1 | ? | -23% | 0% | ? | 3.2µM* | -11%
COc1ccc(NC(=O)c2cc(-c3cc(F)ccc3OCC3CCCO3)n[nH]2)cc1OC (configuration not stated) | · | 21µM* | · | -3% | · | ?
O=C(c1cnn(Cc2ccccc2)c1)N1CCCn2nc(CO)cc2C1 | · | · | · | 123% | · | ·
COc1ccc(-c2nc(NC(=O)C3CC(=O)N(c4ccc5c(c4)OCCO5)C3)sc2C)cc1 (configuration not stated) | ? | 6.3µM* | -7% | -10% | ? | 6.3µM*
C=CCn1cc2c3c(cccc31)[C@H](CC(C)C)N[C@H](C(=O)NC1CCC1)C2 | · | · | · | 22%[176 µM] | · | ·
Cc1nc(SCC(=O)Nc2ccc(C)c(Cl)c2)cc(-c2ccccc2)n1 | · | ? | · | 0% | · | 23µM*
Cc1ccc(C(=O)N2C[C@@H](F)C[C@H]2C(=O)N2CCCCC2)c(C)c1 | · | · | · | 56% | · | ·
O=C(Nc1nnc(-c2ccc(Cl)cc2)o1)C1CCN(S(=O)(=O)c2cc(F)ccc2F)CC1 | · | · | · | -4% | · | ·
CCC(O)c1cnc(OCc2ccccc2)nc1OCc1ccccc1 (configuration not stated) | · | 18µM* | · | -4% | · | ?
Clc1ccc(N/N=C/c2cccnc2)cc1 | ? | 16µM* | ? | ? | ? | 18µM*
CCc1ccc(-n2c(SCC(=O)NC(C)CC)nc3n[nH]c(C)c3c2=N)cc1 (configuration not stated) | · | 5.2µM* | · | -1% | · | 5.8µM*
CNC(=O)c1ccc2c(c1)C1(CCN(CC3CC3)C1)CN2Cc1ccccc1 (configuration not stated) | · | · | · | 43%[176 µM] | · | ·
CSCCC(NC(=O)c1ccc(Cl)cc1Cl)C(=O)N1CCCCCCC1 (configuration not stated) | · | 23µM* | -4% | ? | · | ?
C/C(=N\N=C(/N)SC1CC(=O)N(c2ccccc2)C1=O)c1cccs1 (configuration not stated) | ? | -11% | 2% | 4% | 4% | -2%
Cc1ccc2ncnc(Nc3ccccc3)c2c1 | 13% | ? | -25% | 1% | 3% | -22%
C/C(=C\c1ccccc1)C(=O)N1CCN(Cc2ccc3c(c2)OCO3)CC1 | 24% | -14% | 7.3µM* | 0% | -14% | -20%
Cc1cccc(NC(=S)N(Cc2ccc(Cl)cc2)Cc2ccc(C(=O)O)cc2)c1 | 42% | -18% | ? | 0% | -4% | 18%
COc1cc(F)c(C2=CC(=O)C[C@H](c3ccc(F)cc3)C2)cc1F | · | -17% | ? | -5% | · | ?
Cc1scc(C(=O)N/N=C/c2ccc(OCC(C)C)cc2)c1C | 11µM* | ? | ? | 17% | ? | ?
COc1ccccc1Cn1c(CNS(=O)(=O)c2ccc(C(C)C)cc2)nc2cccnc21 | · | 23µM* | · | -1% | · | ?
SMILES | RORgamma inh | DT40 TDP1 no CPT | ELG1 repair inh | ALOX12 inh | VP16 counter | DT40 TDP1 CPT
COCCNS(=O)(=O)c1cc(C(=O)O)cc(-c2cccc3cccnc23)c1 | · | · | · | 37% | · | ·
COc1cccc(/C=N/NC(=O)c2ccc(N3CCCC3=O)cc2)c1 | -26% | 23µM* | 2% | -10% | -15% | ?
Cc1ccc(-c2ccc3nnc(CNC(=O)c4cccc5[nH]ccc45)n3n2)cc1C | · | · | · | 53% | · | ·
COc1ccc(NC(=O)Cn2c(=O)n(-c3cccc(C)c3)c(=O)c3c2cc(C)n3C)cc1OC | · | · | · | 25% | · | ·
Cc1ccc(/C=C/C(=O)NCCc2ccccc2)o1 | -58% | 29µM* | ? | ? | -19% | 5.8µM*
Cn1c(CCNC(=O)c2cccc(F)c2)nc2cc(NC(=O)C3CCCO3)ccc21 (configuration not stated) | · | · | · | -2% | · | ·
N#C/C(=C(/O)CSc1ccccn1)c1nc2ccccc2s1 | 12% | ? | 14% | -14% | -8% | 15µM*
O=C(Nc1ccncc1)c1c(F)c(F)c(F)c(F)c1F | ? | -29% | -3% | 47% | -25% | -10%
COc1cc(SC#N)ccc1N=Cc1c(C)[nH]n(-c2ccc(Cl)cc2)c1=O | 5.6µM* | 3.7µM* | ? | -16% | 5.6µM* | 2.6µM*
CC(C)(C)c1ccc(CNc2ccc([N+](=O)[O-])cn2)cc1 | ? | 23µM* | ? | 4% | -7% | ?
O=c1cc(N2CCOCC2)oc2c(Nc3ccccc3)nccc12 | · | · | · | 7%[176 µM] | · | ·
O=C1N/C(=N/N=C/c2ccc(O)cc2)SC1Cc1ccccc1 (configuration not stated) | -33% | -11% | ? | 4% | -17% | -32%
CCNc1ncc(CN2CCC(N)(C(=O)O)C2)cn1 (configuration not stated) | · | · | · | 36% | · | ·
O=C(C1CC1)N1CCCC(c2nn(-c3ccccc3)c(=O)[nH]2)C1 (configuration not stated) | · | · | · | 25%[176 µM] | · | ·
CCCn1c(=O)c2sccc2n2c(CCCC(=O)Nc3ccc(Oc4ccc(Cl)cc4)cc3)nnc12 | · | 16µM* | · | -24% | · | 16µM*
COc1ccc(CN(C(=O)c2ccco2)C2CCS(=O)(=O)C2)cc1 (configuration not stated) | -23% | -4% | 2% | i | 7% | 8%
N#C/C(=C/c1ccc(OC(F)F)cc1)C(=O)Nc1cc(Cl)ccc1Cl | · | · | · | -17% | · | ·
COc1ccc(-n2c(NC(=O)c3ccco3)c(C#N)c3nc4ccccc4nc32)cc1 | 9% | 23µM* | ? | 0% | -21% | 16µM*
Cc1ccc(C(=O)NC2CCN(CC(=O)Nc3ccccc3Cl)CC2)cc1 | ? | -27% | 7% | -3% | -6% | 3%
